Data on seven compounds can be found in PubChem BioAssay (Tox21).

Unmarked numbers belong to inactive results. Inconclusive results are not listed. Activity calls are given as the source filed them. Unless noted, calls follow the shape of the dose curve; as a rule, active = well fitted curve in the direction sought with a large enough effect in the repeat runs; inconclusive = weak or mixed curves; inactive = no such curve, though single readings can be large; an effect the other way counts as inactive or inconclusive.

Assay [1] deals with Luciferin 4-monooxygenase (Photinus pyralis) (UniProt P08659). In words: qHTS assay to identify small molecule inhibitors of firefly luciferase (AID 1224835). Also: nearly all actives have a fitted effect of over 25% in size. An outline of the steps: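 Quantitative HTS format; KM concentrations of both substrates. Purified P. pyralis FLuc activity quantified from luminescence images.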
Assay [2] in a line: qHTS assay to identify small molecule agonists of the constitutive androstane receptor (CAR) signaling pathway - cell viability counter screen (AID 1224836). Also: nearly all actives have a fitted effect of over 45% in size. An outline of the steps:
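Compound titrations (15 concentrations) went onto HepG2-CYP2B6-hCAR cells 4 h after seeding, alongside PK11195 at a final 0.75 uM; a 23 h, 37 C/5% CO2 incubation preceded CellTiter-Fluor viability measurement.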

Assay [3] is described as follows: qHTS assay to identify small molecule antagonists of the constitutive androstane receptor (CAR) signaling pathway - cell viability counter screen (AID 1224837). Also: nearly all actives have a fitted effect of over 45% in size. The essentials:
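Counter screen run in HepG2-CYP2B6-hCAR cells: 4 hr settle, compound titration (15 concentrations) with 50 nM CITCO, 23 hr at 37 C/5% CO2, CellTiter-Fluor fluorescence.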

The target of assay [4] is Nuclear receptor subfamily 1 group I member 3 (Homo sapiens) (UniProt Q14994). In words: qHTS assay to identify small molecule antagonists of the constitutive androstane receptor (CAR) signaling pathway (AID 1224838).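 Also: HepG2 cells stably expressing hCAR with CYP2B6 luciferase reporter stimulated by CITCO; nearly all actives have a fitted effect of over 40% in size.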 An outline of the steps:
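Cell line: HepG2 double-stable for hCAR and CYP2B6-2.2kb reporter. Agonist: CITCO, 50 nM final. Compounds: 15 concentrations, 24 h, 37 C. Detection: ONE-Glo luminescence.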

For assay [5] the target is unchanged. The experiment in a line: qHTS assay to identify small molecule agonists of the constitutive androstane receptor (CAR) signaling pathway (AID 1224839).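 Also: HepG2 cells stably carrying human CAR and a CYP2B6 luciferase reporter; nearly all actives have a fitted effect of over 15% in size.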 An outline of the steps: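 In this screen, CAR-driven CYP2B6 promoter activity is measured by luminescence in HepG2-CYP2B6-hCAR cells after 24 h with test compounds and 0.75 uM PK11195 (final concentration).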

The nature of assay [6]: qHTS assay to identify small molecule antagonists of the estrogen related receptor signaling pathway with the pleiotropic PPARgamma coactivator (PGC) from Tox21 10K library - cell viability counter screen (AID 1224840; active = well fitted cell-killing curve with a large enough effect in the repeat runs, not every such curve was filed as active; also: nearly all actives have a fitted effect of over 40% in size). The essentials: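 Following seeding of 2,000 PGC/ERR cells/well and 6 hours' incubation, test compounds were delivered in DMSO. The plates then sat 17.5 hours at 37 C before a fluorogenic live-cell protease reagent (CellTiter-Fluor) was read after 30 min.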

Assay [7] concerns the target Thyrotropin receptor (Homo sapiens) (UniProt P16473). In words: qHTS assay to identify small molecule agonists of the thyroid stimulating hormone receptor (TSHR) signaling pathway (AID 1224843; calls by dose curve; also: nearly all actives have a fitted effect of over 45% in size). An outline of the steps:
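TSHR-expressing HEK293 cells (800 per well) were exposed to compounds for 30 min at room temperature. cAMP was then detected by HTRF competition with cAMP-d2 and anti-cAMP cryptate, read after 1 h at room temperature. Fifteen concentrations, triplicate.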

A short description of assay [8]: qHTS assay to identify small molecule agonists of the hypoxia (HIF-1) signaling pathway - cell viability counter screen (AID 1224844; calls by dose curve; also: nearly all actives have a fitted effect of over 50% in size). An outline of the steps: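 Cells (HRE-bla ME-180, 2,000 per well) sat 5 hrs at 37C, got compound for 17 hrs, were read for CCF4-AM FRET, and were finally lysed with CellTiter-Glo for a 30 min room-temperature luminescence read.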

Assay [9] can be described thus: qHTS assay to identify small molecule agonists of H2AX (AID 1224845; active = well fitted activation curve with a large enough effect in the signal ratio in the repeat runs, not every such curve was filed as active; the % refers to the signal ratio). The essentials: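 Wild-type CHO-K1 cells plated overnight, then exposed 3 hr at 37C to compounds at 15 concentrations (0.76% DMSO). Lysed, then HTRF anti-pH2AX(S139)-cryptate/anti-H2AX-d2 detection after 24 hr at room temperature; emissions 665 and 620 nm.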
Assay [10] in a line: qHTS assay to identify small molecule agonists of the hypoxia (HIF-1) signaling pathway (AID 1224846; active = well fitted activation curve with a large enough effect in the signal ratio in the repeat runs, not every such curve was filed as active; the % refers to the signal ratio). The essentials:
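A low-serum medium (0.5% dialyzed FBS) holding 2,000 HRE-bla ME-180 cells per well is preincubated for 5 hrs, dosed with compounds by pintool, and kept a further 17 hrs at 37C, 5% CO2 before CCF4-AM FRET detection of beta-lactamase.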

A short description of assay [11]: qHTS assay to identify small molecule agonists of H2AX - cell viability counter screen (AID 1224847; calls by dose curve; also: top concentration of the series differs between compounds; nearly all actives have a fitted effect of over 30% in size). An outline of the steps:
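Read-out: CellTiter-Glo luminescence, 30 min RT. Cells: wild-type CHO-K1, 1000/well, 10% FBS, plated overnight at 37C. Treatment: 15 concentrations, 3 hr, 37C, 0.76% DMSO.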

Assay [12] can be described thus: qHTS RealTime-Glo MT Cell Viability Assay in HepG2 cells - 24 hour (AID 1224867). Also: nearly all actives have a fitted effect of over 50% in size. The essentials: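 HepG2 cells (600/well) were dispensed with RealTime-Glo reagents, incubated 5 h at 37 °C, then treated with compounds in DMSO for up to 40 h. Nonlytic NanoLuc luminescence reflecting viable cells was read at each stated time point.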
Assay [13] in a line: qHTS RealTime-Glo MT Cell Viability Assay in HEK293 cells - 32 hour (AID 1224868). Also: top concentration of the series differs between compounds; nearly all actives have a fitted effect of over 50% in size. The essentials:
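HEK293 cells seeded with NanoLuc/prosubstrate reagent, rested 5 h at 37 C, then dosed and kept at 37 C up to 40 h. Nonlytic real-time luminescence from viable cells read at 0, 8, 16, 24, 32 and 40 h.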

Assay [14] in a line: A CellTox Green Cytotoxicity Assay to monitor cytotoxicity in HEK293 cells - 0 hour (AID 1224869). Also: nearly all actives have a fitted effect of over 50% in size. The essentials: (§1)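 Fluorescence intensity, read at 0, 8, 16, 24, 32 and 40 h of compound treatment, reflected dye binding to DNA of dead HEK293 cells; compounds (23 nL, DMSO) were added 5 h after plating cells with reagent.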
Assay [15] is described as follows: qHTS RealTime-Glo MT Cell Viability Assay in HepG2 cells - 40 hour (AID 1224870). Also: nearly all actives have a fitted effect of over 50% in size. An outline of the steps:
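HepG2 cells mixed with RealTime-Glo MT reagents (NanoLuc plus cell-permeant prosubstrate) were seeded at 600 cells/well, incubated 5 h at 37 C/5% CO2, then pinned with compounds in DMSO; nonlytic luminescence tracked viability during 40 h treatment.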

Assay [16] is described as follows: qHTS assay to identify small molecule antagonists of the estrogen related receptor signaling pathway with the pleiotropic PPARgamma coactivator (PGC) from Tox21 10K library (AID 1224841; call rule not given here). An outline of the steps:
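qHTS antagonist format: PGC/ERR cells, 2k/well, compound in DMSO by pin transfer after 6 h attachment, 18 h treatment at 37 C, One-Glo luminescence read at 30 min.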

The nature of assay [17]: qHTS assay to identify small molecule agonists of the estrogen related receptor signaling pathway with the pleiotropic PPARgamma coactivator (PGC) from Tox21 10K library (AID 1224842). Also: nearly all actives have a fitted effect of over 15% in size. An outline of the steps:
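PGC/ERR reporter cells (NTP line) were seeded 2,000 per well, rested 6 h at 37 C/5% CO2, then pin-dosed with compounds in DMSO for 18 h at 37 C; luciferase read by One-Glo luminescence after 30 min at room temperature.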

Assay [18] is described as follows: qHTS assay to identify small molecule antagonists of the estrogen related receptor (ERR) signaling pathway from Tox21 library (AID 1224848). Also: nearly all actives have a fitted effect of over 50% in size. Also: potency is read from the fitted curve at half-maximal effect. An outline of the steps:
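Cells: ERR line, 2,000/well; 6 h preincubation 37 C/5% CO2. Cpd in DMSO via pin tool; 18 h, 37 C. ONE-Glo, 30 min RT, luminescence.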

A short description of assay [19]: qHTS assay to identify small molecule agonists of the estrogen related receptor (ERR) signaling pathway from Tox21 library (AID 1224849; calls by dose curve; also: nearly all actives have a fitted effect of over 15% in size). The note with it: ERR reporter cell line, ONE-Glo luciferase, 18 h; at 92.4 µM (top of the series) unless noted. The essentials:
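Screening used an NTP-provided ERR luciferase cell line. Compounds in DMSO were added 6 h after seeding and left 18 h at 37 C before a 30 min ONE-Glo step and luminescence reading.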

A short description of assay [20]: A CellTox Green Cytotoxicity Assay to monitor cytotoxicity in HEK293 cells - 40 hour (AID 1224871). Also: nearly all actives have a fitted effect of over 45% in size. The essentials:
as §1
% is scaled to controls: 0 for no effect and ±100 for the full control effect.

Chain of Thyrotropin receptor (Homo sapiens) (P16473 whole entry, looked up): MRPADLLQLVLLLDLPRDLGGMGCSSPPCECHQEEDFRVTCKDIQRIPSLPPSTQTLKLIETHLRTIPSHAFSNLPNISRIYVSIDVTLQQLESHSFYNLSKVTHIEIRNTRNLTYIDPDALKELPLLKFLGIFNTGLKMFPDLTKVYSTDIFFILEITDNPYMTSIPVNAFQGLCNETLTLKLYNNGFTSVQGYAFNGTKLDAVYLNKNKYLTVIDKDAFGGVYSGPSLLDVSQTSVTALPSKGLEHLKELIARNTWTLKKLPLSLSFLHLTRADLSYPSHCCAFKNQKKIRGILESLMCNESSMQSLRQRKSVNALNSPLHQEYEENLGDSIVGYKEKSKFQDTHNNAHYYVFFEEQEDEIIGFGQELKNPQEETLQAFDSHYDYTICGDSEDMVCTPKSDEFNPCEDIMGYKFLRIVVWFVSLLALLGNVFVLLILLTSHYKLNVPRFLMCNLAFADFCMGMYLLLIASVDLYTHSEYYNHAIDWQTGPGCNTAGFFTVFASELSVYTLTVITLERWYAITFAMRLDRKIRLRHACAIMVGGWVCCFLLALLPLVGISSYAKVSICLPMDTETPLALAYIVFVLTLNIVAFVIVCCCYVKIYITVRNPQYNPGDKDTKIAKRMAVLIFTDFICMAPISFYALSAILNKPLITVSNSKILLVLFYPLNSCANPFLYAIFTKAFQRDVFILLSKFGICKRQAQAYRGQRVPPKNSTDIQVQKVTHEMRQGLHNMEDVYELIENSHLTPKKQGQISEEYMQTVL
Chain of Luciferin 4-monooxygenase (Photinus pyralis) (P08659 whole entry, looked up): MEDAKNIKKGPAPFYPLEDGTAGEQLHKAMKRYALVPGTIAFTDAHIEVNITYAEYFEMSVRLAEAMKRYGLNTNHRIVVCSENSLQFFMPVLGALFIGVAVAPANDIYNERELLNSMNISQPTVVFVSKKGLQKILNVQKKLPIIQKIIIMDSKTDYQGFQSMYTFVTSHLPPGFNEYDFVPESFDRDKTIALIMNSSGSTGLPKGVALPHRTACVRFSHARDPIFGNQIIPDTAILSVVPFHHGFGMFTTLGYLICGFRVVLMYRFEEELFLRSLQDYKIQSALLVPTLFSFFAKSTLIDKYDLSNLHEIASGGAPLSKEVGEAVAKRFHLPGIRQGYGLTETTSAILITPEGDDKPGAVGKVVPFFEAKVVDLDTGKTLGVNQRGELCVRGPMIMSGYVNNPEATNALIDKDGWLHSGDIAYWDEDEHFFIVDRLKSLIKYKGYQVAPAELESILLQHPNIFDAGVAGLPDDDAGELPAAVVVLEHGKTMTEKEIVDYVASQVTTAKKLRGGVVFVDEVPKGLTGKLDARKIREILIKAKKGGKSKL
Chain of Nuclear receptor subfamily 1 group I member 3 (Homo sapiens) (Q14994 whole entry, looked up): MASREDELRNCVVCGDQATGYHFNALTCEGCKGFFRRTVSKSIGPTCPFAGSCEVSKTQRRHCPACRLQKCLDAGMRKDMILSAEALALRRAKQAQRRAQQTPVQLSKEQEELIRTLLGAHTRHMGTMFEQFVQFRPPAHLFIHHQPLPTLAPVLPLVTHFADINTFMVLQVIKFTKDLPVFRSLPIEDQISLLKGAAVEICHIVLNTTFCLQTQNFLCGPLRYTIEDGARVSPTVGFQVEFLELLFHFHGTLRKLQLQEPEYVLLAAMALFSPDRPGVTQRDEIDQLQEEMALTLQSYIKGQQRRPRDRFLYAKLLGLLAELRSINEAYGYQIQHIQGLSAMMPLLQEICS

Take `CCCSC(=O)N(CCC)CCC`: the Potency result in assay [1], in assay [2], in [3], in [4], in assay [5] and in [6] was “inactive” in each case. The Potency entry in [7], in assay [8], in [9], in assay [11], in assay [12] and in [13] was “inactive” in each case. Further, the Potency entry in assay [14] and in [15] was “inactive” each time. Besides, in assay [10], the outcome was inactive.
With `C[C@@H]1CN(C2CCC(C#N)(c3ccc(F)cc3)CC2)CC[C@]1(C(=O)O)c1ccccc1` (stereo partly specified), the Potency entry in [1], in assay [2], in [3], in assay [4], in assay [5] and in assay [6] was “inactive” each time. Also, the Potency result in assay [16], in [7], in [8], in assay [9], in assay [11] and in [18] was “inactive” throughout. Also, the Potency entry in [12], in assay [13], in assay [14], in assay [15] and in assay [20] was “inactive” throughout. Also, in [17], the outcome was inactive. Besides, the activity change, positive = activation in assay [19] was 0.0799% [at 42.5 µM].
As to `CCN(CC)C(C)C(=O)c1ccccc1` (stereo unspecified), the Potency entry in assay [1], in assay [2], in assay [3], in assay [4], in assay [5] and in assay [6] was “inactive” each time. The Potency result in assay [7], in assay [8], in [9], in assay [11], in assay [12] and in assay [13] was “inactive” each time. Besides, the Potency entry in assay [14], in assay [15] and in assay [20] was “inactive” each time. The outcome in assay [10] was inactive.
Consider `CC(C)(C)OC(=O)c1ncn2c1[C@@H]1CCCN1C(=O)c1c(Br)cccc1-2`, for which the Potency result in assay [1], in assay [2], in assay [3], in assay [4], in assay [5] and in assay [6] was “inactive” in each case. Moreover, the Potency entry in [7], in assay [8], in assay [11], in assay [12], in assay [13] and in assay [14] was “inactive” each time. The Potency entry in assay [15] and in [20] was “inactive” throughout. Besides, the compound was called inactive in assay [17] and in [10]. In addition, the Potency in [18] was 23.7 µM (active). Further, the activity change, positive = activation in [19] was -34.2% [at 42.5 µM].
`Nc1cnn(-c2ccccc2)c(=O)c1Cl`: the Potency result in [1], in [2], in assay [3], in assay [4], in [5] and in assay [6] was “inactive” throughout. Besides, the Potency entry in assay [7], in assay [8], in [9], in assay [11], in [12] and in [13] was “inactive” in each case. Also, the Potency entry in [14], in assay [15] and in assay [20] was “inactive” in each case. The outcome in assay [10] was inactive.
With `CNC(=O)Oc1ccccc1C1OCCO1`, the Potency result in [1], in [2], in [3], in assay [4], in [5] and in [6] was “inactive” throughout. Further, the Potency entry in assay [16], in assay [8], in [9], in [11], in [18] and in assay [12] was “inactive” each time. Also, the Potency entry in assay [13], in assay [14], in assay [15] and in assay [20] was “inactive” in each case. The compound was classed as inactive in [17] and in assay [10]. In addition, the activity change, positive = activation in assay [19] is 4.32%.
On to `CC(=O)[C@H]1CC[C@H]2[C@@H]3CC[C@H]4C[C@H](O)CC[C@]4(C)[C@H]3C(=O)C[C@]12C`, for which the Potency entry in assay [1], in [2], in [3], in assay [4], in assay [5] and in assay [6] was “inactive” in each case. The Potency result in [9], in [11], in [12], in assay [14] and in assay [15] was “inactive” throughout. Moreover, the result in [17] was inactive. The activity change, positive = activation in [19] was -14.9% [at 42.5 µM].
